Assay results: PubChem BioAssay (EPA / NIEHS)
Results filed as inconclusive are left out. The source made the active and inactive calls. How the source made its calls, unless noted: active means hit-call score of the fitted dose curve at least 0.9, where 1 is the maximum; inactive means score below 0.9.

How the values were obtained:
[1] = molecular target: human Vitamin D Receptor (VDR), VDR (gene 7421) (UniProt P11473); experiment: ATG_VDR_TRANS: Attagene TRANS-FACTORIAL HepG2 Assay for human Vitamin D Receptor (VDR) (AID 2283022; active means hit-call score of the fitted dose curve at least 0.9, where 1 is the maximum)
human Vitamin D Receptor (VDR), VDR (gene 7421), sequence (P11473 whole entry, looked up, the tested form may be a part): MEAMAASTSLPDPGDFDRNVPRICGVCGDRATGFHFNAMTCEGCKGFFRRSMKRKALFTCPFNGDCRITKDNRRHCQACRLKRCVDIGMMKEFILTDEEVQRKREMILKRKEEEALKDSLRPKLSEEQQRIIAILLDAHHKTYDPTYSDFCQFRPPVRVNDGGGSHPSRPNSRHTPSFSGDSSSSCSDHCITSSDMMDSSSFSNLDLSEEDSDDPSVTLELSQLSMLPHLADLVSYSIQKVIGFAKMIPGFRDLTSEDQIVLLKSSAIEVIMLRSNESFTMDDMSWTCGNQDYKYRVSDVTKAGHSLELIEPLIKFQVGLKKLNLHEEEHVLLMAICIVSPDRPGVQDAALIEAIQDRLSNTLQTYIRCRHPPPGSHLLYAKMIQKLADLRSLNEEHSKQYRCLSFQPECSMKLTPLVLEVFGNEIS
Outline: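 HepG2 cells were transiently transfected with multiple GAL4-UAS reporter units, so signal reflects exogenous chimeric receptor-Gal4 activity. After 24 h compound exposure, reporter mRNA was measured by RT-PCR, fluorescent labelling and capillary electrophoresis, fitted for gain of signal versus DMSO.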

[2] = BSK_3C_SRB: Viability Assessment in the BioMAP Diversity Plus: 3C Assay (AID 2283023); conditions: primary human endothelial cells (HUVEC);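 further: fitted both ways against DMSO so a hit may be signal rise or drop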
Outline: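 Primary human umbilical vein endothelial cells in the 3C system were read 24 h after compound dosing. Total protein was stained with 0.1% sulforhodamine B after 10% TCA fixation and read at 560 nm, with bidirectional fitting against DMSO as baseline.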

[3] = read-out: Matrix Metallopeptidase 1 (MMP1), MMP1 (gene 4312); experiment: BSK_BE3C_MMP1: BioMAP Diversity Plus: BE3C Assay for Matrix Metallopeptidase 1 (MMP1) Biomarker Activity (AID 2283024); conditions: primary human bronchial epithelial cells; actives raise or lower the signal
Outline: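 ELISA read-out of MMP1 in human lung bronchial epithelial primary cultures, 24 h post-dose; bidirectional curve fit vs DMSO baseline, gain or loss of signal scored.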

[4] = BSK_3C_Vis: BioMAP Diversity Plus: 3C Assay for Morphology Visualization (AID 2283025); conditions: primary human endothelial cells (HUVEC);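 further: fitted both ways so gain or loss versus DMSO counts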;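 on AC50: light microscopy image of cell morphology used as background control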
Outline: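 HUVEC, 3C system; light microscopy of morphology at 24 h post-dose. Bidirectional fit vs DMSO baseline. Secondary readout, background-control function.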

[5] = read-out: Pselectin, SELP (gene 6403); experiment: BSK_4H_Pselectin: BioMAP Diversity Plus: 4H Assay for Pselectin Biomarker Activity (AID 2283026); conditions: primary human endothelial cells (HUVEC); actives raise or lower the signal
Outline: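 HUVEC, 24 h chemical exposure; P-selectin read by ELISA. Bidirectional curve fit vs DMSO baseline; gain or loss of signal scored.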

[6] = BSK_4H_SRB: Viability Assessment in the BioMAP Diversity Plus: 4H Assay (AID 2283027); conditions: primary human endothelial cells (HUVEC);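 further: cells exposed to compound for 24 h before staining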
Outline: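 HUVEC, 24 h post-dose; 10% TCA fix, 0.1% SRB stain, A560 nm. Total protein = overt cytotoxicity, parallel to biomarker read. Bidirectional fit vs DMSO baseline.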

[7] = BSK_BE3C_SRB: Viability Assessment in the BioMAP Diversity Plus: BE3C Assay (AID 2283028); conditions: primary human bronchial epithelial cells
Outline: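 Human primary bronchial epithelial cells were exposed to test chemicals for 24 h. Total protein in parallel cultures was then measured by staining with 0.1% sulforhodamine B after 10% TCA fixation, with absorbance read at 560 nm. Activity was fitted bidirectionally against DMSO.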

[8] = read-out: Urokinase-type plasminogen activator receptor (uPAR), PLAUR (gene 5329); experiment: BSK_4H_uPAR: BioMAP Diversity Plus: 4H Assay for Urokinase-type plasminogen activator receptor (uPAR) Biomarker Activity (AID 2283030); conditions: primary human endothelial cells (HUVEC); actives raise or lower the signal
Outline: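 Primary human umbilical vein endothelial cells were exposed to chemical for 24 h before cell-surface uPAR was quantified by ELISA. Activity was fitted bidirectionally against the DMSO negative control baseline.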

[9] = read-out: Human Leukocyte Antigen - DR isotype (HLADR), HLA-DRA (gene 3122); experiment: BSK_BE3C_HLADR: BioMAP Diversity Plus: BE3C Assay for Human Leukocyte Antigen - DR isotype (HLADR) Biomarker Activity (AID 2283032); conditions: primary human bronchial epithelial cells; actives raise or lower the signal
Outline: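 Primary human bronchial epithelial cells (BE3C); 24 h chemical exposure; HLA-DR by ELISA; bidirectional curve fit vs DMSO baseline.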

[10] = read-out: Vascular cell adhesion molecule 1 (VCAM1), VCAM1 (gene 7412); experiment: BSK_4H_VCAM1: BioMAP Diversity Plus: 4H Assay for Vascular cell adhesion molecule 1 (VCAM1) Biomarker Activity (AID 2283033); conditions: primary human endothelial cells (HUVEC); actives raise or lower the signal;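 on outcome: cell-surface VCAM-1 protein measured by ELISA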
Outline: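 HUVEC, 24 h post-dose; VCAM-1 by ELISA. Bidirectional curve fit vs DMSO baseline. Parallel SRB total-protein stain (0.1% SRB after 10% TCA fixation, 560 nm) for cytotoxicity.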

[11] = read-out: Interferon-gamma inducible Protein 10 (IP10), CXCL10 (gene 3627); experiment: BSK_BE3C_IP10: BioMAP Diversity Plus: BE3C Assay for Interferon-gamma inducible Protein 10 (IP10) Biomarker Activity (AID 2283034); conditions: primary human bronchial epithelial cells; actives raise or lower the signal
Outline: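 ELISA readout of IP-10 in BE3C system: primary human bronchial epithelial cells, 24 h post-dosing; bidirectional curve fit vs DMSO baseline.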

[12] = read-out: Monokine induced gamma interferon (MIG), CXCL9 (gene 4283); experiment: BSK_BE3C_MIG: BioMAP Diversity Plus: BE3C Assay for Monokine induced gamma interferon (MIG) Biomarker Activity (AID 2283035); conditions: primary human bronchial epithelial cells; actives raise or lower the signal;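 further: MIG protein measured by ELISA in BE3C cultures after 24 h of dosing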
Outline: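 Dose cells (human primary bronchial epithelial), incubate 24 h, quantify MIG by ELISA, then fit concentration–response in both directions relative to DMSO control.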

[13] = read-out: Transforming growth factor beta 1 (TGFb1), TGFB1 (gene 7040); experiment: BSK_BE3C_TGFb1: BioMAP Diversity Plus: BE3C Assay for Transforming growth factor beta 1 (TGFb1) Biomarker Activity (AID 2283036;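 further: TGF-b1 protein level measured by ELISA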); conditions: primary human bronchial epithelial cells; actives raise or lower the signal
Outline: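 Read-out: ELISA for TGF-b1 in primary human bronchial epithelial cultures, 24 h post-dose. Bidirectional curve fitting vs DMSO control; gain or loss of signal both scored.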

[14] = read-out: Plasminogen activator inhibitor-1 (PAI1), SERPINE1 (gene 5054); experiment: BSK_BE3C_PAI1: BioMAP Diversity Plus: BE3C Assay for Plasminogen activator inhibitor-1 (PAI1) Biomarker Activity (AID 2283037); conditions: primary human bronchial epithelial cells; actives raise or lower the signal
Outline: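 ELISA read-out of PAI-1 from human bronchial epithelial primary cells, 24 h post-dosing; bidirectional curve fit vs DMSO baseline, gain or loss of signal scored.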

[15] = read-out: Urokinase-type plasminogen activator receptor (uPAR), PLAUR (gene 5329); experiment: BSK_BE3C_uPAR: BioMAP Diversity Plus: BE3C Assay for Urokinase-type plasminogen activator receptor (uPAR) Biomarker Activity (AID 2283039); conditions: primary human bronchial epithelial cells; actives raise or lower the signal;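 further: cells exposed to compound for one day before measurement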
Outline: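 ELISA readout of uPAR on human lung primary bronchial epithelial cells, 24 h post-dosing. Bidirectional curve fit relative to DMSO vehicle baseline; gain or loss of signal both scored.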

[16] = read-out: Interleukin-6 (IL6), IL6 (gene 3569); experiment: BSK_CASM3C_IL6: BioMAP Diversity Plus: CASM3C Assay for Interleukin-6 (IL6) Biomarker Activity for (AID 2283040); conditions: primary human coronary artery smooth muscle cells; actives raise or lower the signal
[17] = read-out: Tissue plasminogen activator (tPA), PLAT (gene 5327); experiment: BSK_BE3C_tPA: BioMAP Diversity Plus: BE3C Assay for Tissue plasminogen activator (tPA) Biomarker Activity (AID 2283041); conditions: primary human bronchial epithelial cells; actives raise or lower the signal;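 further: tPA level quantified by ELISA one day after compound addition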
Outline: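 ELISA read-out of tPA on human primary bronchial epithelial cells, 24 h post-dosing; bidirectional fit vs DMSO negative control/baseline.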

[18] = read-out: Thrombomodulin, THBD (gene 7056); experiment: BSK_3C_Thrombomodulin: BioMAP Diversity Plus: 3C Assay for Thrombomodulin Biomarker Activity (AID 2283029); conditions: primary human endothelial cells (HUVEC); actives raise or lower the signal
Outline: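 HUVEC, 3C conditions; compound 24 h; thrombomodulin by ELISA; bidirectional curve fit vs DMSO baseline; parallel SRB total-protein staining for cytotoxicity.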

[19] = read-out: Vascular endothelial growth factor receptor 2 (Homo sapiens) (UniProt P35968); experiment: BSK_4H_VEGFRII: BioMAP Diversity Plus: 4H Assay for Vascular endothelial growth factor receptor 2 (VEGFR2) Biomarker Activity (AID 2283031); conditions: primary human endothelial cells (HUVEC); actives raise or lower the signal
Outline: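 Primary human umbilical vein endothelial cells in the BioMAP 4H system were dosed with test chemical, and 24 h later VEGFRII was measured by ELISA. Activity was fitted bidirectionally against DMSO as negative control and baseline.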

[20] = read-out: urokinase plasminogen activator (uPA), PLAU (gene 5328); experiment: BSK_BE3C_uPA: BioMAP Diversity Plus: BE3C Assay for urokinase plasminogen activator (uPA) Biomarker Activity (AID 2283038); conditions: primary human bronchial epithelial cells; actives raise or lower the signal;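 further: uPA protein level quantified by ELISA in cell cultures; uPA read one day after compound addition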
Outline: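 Human primary bronchial epithelial cells were exposed to chemical for 24 h, then uPA levels were measured by ELISA. Responses were fitted bidirectionally against DMSO as negative control and baseline. Parallel SRB staining of total protein gauged overt cytotoxicity.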

SMILES: CC(C)OC(=O)C(C)(C)Oc1ccc(C(=O)c2ccc(Cl)cc2)cc1
- outcome [1]: inactive
- AC50 [2]: 14.8 µM (active)
- AC50 [3]: 13.3 µM (active)
- AC50 [4]: 39 µM (active)
- AC50 [5]: 32.8 µM (active)
- outcome [6]: inactive
- outcome [7]: inactive
- outcome [8]: inactive
- outcome [9]: inactive
- AC50 [10]: 17 µM (active)
- outcome [11]: inactive
- outcome [12]: inactive
- outcome [13]: inactive
- outcome [14]: inactive
- outcome [15]: inactive
- outcome [16]: inactive
- outcome [17]: inactive

SMILES: Oc1ccccc1O
- outcome [1]: inactive
- AC50 [2]: 4.44 µM (active)
- outcome [3]: inactive
- outcome [4]: inactive
- AC50 [5]: 9.58 µM (active)
- outcome [7]: inactive
- outcome [18]: inactive
- outcome [8]: inactive
- outcome [19]: inactive
- AC50 [10]: 5.53 µM (active)
- outcome [11]: inactive
- outcome [12]: inactive
- outcome [13]: inactive
- outcome [14]: inactive
- outcome [20]: inactive
- outcome [15]: inactive
- outcome [16]: inactive
- outcome [17]: inactive

SMILES: CCc1nc(N)nc(N)c1-c1ccc(Cl)cc1
- outcome [1]: inactive
- outcome [2]: inactive
- outcome [3]: inactive
- outcome [4]: inactive
- outcome [5]: inactive
- outcome [7]: inactive
- outcome [18]: inactive
- outcome [8]: inactive
- outcome [19]: inactive
- outcome [10]: inactive
- outcome [11]: inactive
- outcome [12]: inactive
- outcome [13]: inactive
- outcome [14]: inactive
- outcome [15]: inactive
- outcome [16]: inactive
- outcome [17]: inactive

SMILES: CCCC(=O)O
- outcome [1]: inactive
- outcome [2]: inactive
- outcome [3]: inactive
- outcome [4]: inactive
- outcome [5]: inactive
- outcome [6]: inactive
- outcome [7]: inactive
- outcome [18]: inactive
- outcome [8]: inactive
- outcome [19]: inactive
- outcome [10]: inactive
- outcome [11]: inactive
- outcome [12]: inactive
- outcome [13]: inactive
- outcome [14]: inactive
- outcome [15]: inactive
- outcome [16]: inactive
- outcome [17]: inactive

SMILES: O=C1CCCCC1
- outcome [1]: inactive
- outcome [2]: inactive
- outcome [3]: inactive
- outcome [4]: inactive
- outcome [5]: inactive
- outcome [6]: inactive
- outcome [7]: inactive
- outcome [18]: inactive
- outcome [8]: inactive
- outcome [19]: inactive
- outcome [10]: inactive
- outcome [11]: inactive
- outcome [12]: inactive
- outcome [13]: inactive
- outcome [14]: inactive
- outcome [20]: inactive
- outcome [15]: inactive
- outcome [16]: inactive
- outcome [17]: inactive

SMILES: O=C(O)CN(CC(=O)O)CC(=O)O
- outcome [1]: inactive
- outcome [2]: inactive
- outcome [3]: inactive
- outcome [4]: inactive
- outcome [5]: inactive
- outcome [7]: inactive
- outcome [18]: inactive
- outcome [8]: inactive
- outcome [19]: inactive
- outcome [9]: inactive
- outcome [10]: inactive
- outcome [11]: inactive
- outcome [12]: inactive
- outcome [13]: inactive
- outcome [14]: inactive
- outcome [20]: inactive
- outcome [15]: inactive
- outcome [16]: inactive
- outcome [17]: inactive

SMILES: COC(=O)CCCC(=O)OC
- outcome [1]: inactive
- outcome [2]: inactive
- outcome [3]: inactive
- outcome [4]: inactive
- outcome [5]: inactive
- outcome [6]: inactive
- outcome [7]: inactive
- outcome [18]: inactive
- outcome [8]: inactive
- outcome [19]: inactive
- outcome [9]: inactive
- outcome [10]: inactive
- outcome [11]: inactive
- outcome [12]: inactive
- outcome [13]: inactive
- outcome [14]: inactive
- outcome [15]: inactive
- outcome [16]: inactive
- outcome [17]: inactive

SMILES: CCCCOC(=O)CCCCC(=O)OCCCC
- outcome [1]: inactive
- outcome [2]: inactive
- outcome [4]: inactive
- outcome [5]: inactive
- outcome [6]: inactive
- outcome [7]: inactive
- outcome [18]: inactive
- outcome [8]: inactive
- outcome [19]: inactive
- outcome [9]: inactive
- outcome [10]: inactive
- outcome [11]: inactive
- outcome [12]: inactive
- outcome [13]: inactive
- outcome [14]: inactive
- outcome [15]: inactive
- outcome [16]: inactive
- outcome [17]: inactive
